This is a sample that favours compounds with a hit; in the whole collection about 3.7% have one here.
BoNT-F LC inh = BoNT/F light chain protease inhibitors, primary screen, biochemical, flow cytometry, MLPCN library; inhibition, % at 10 µM; 360,000 tested, 0.22% active; AID 588497, 2011; Botulinum neurotoxin type F light chain protease (Clostridium botulinum); Multiplex microsphere protease cleavage assay; in the data active means inhibition above about 35%, passing the limit was not always enough; inconclusive means no clear call, values can overlap the other calls; further: plate controls were buffer without enzyme for full effect and enzyme alone for no effect
BJeLR lethal = MLPCN primary cell-based screen for lethality selective to Ras in HRASV12 cells. BJeLR (HRASV12) viability, CellTiter-Glo ATP luminescence, 48 h. inhibition, % (test concentration not listed). 300,000 tested, 0.17% active. AID 1554, 2009; in the data active means inhibition above about 50%; inconclusive means no clear call, values can overlap the other calls
BoNT-A LC inh2 = BoNT/A light chain protease inhibitors, primary screen, biochemical, flow cytometry, MLPCN library. multiplex microsphere protease substrate cleavage. 360,000 tested, 0.17% active. AID 588499, 2011. Botulinum neurotoxin type A light chain protease (Clostridium botulinum A str. ATCC 3502). inhibition, % at 10 µM; further: plate controls were buffer without enzyme for full effect and enzyme alone for no effect
Anthrax LF prot = Bacillus anthracis LF protease inhibitors, primary screen, biochemical, multiplex microsphere, MLPCN library; inhibition, % at 10 µM; multiplex microsphere protease cleavage assay; 360,000 tested, 0.12% active; Lethal factor (Bacillus anthracis), P15917; AID 588501, 2011; further: plate controls were buffer without enzyme for full effect and enzyme alone for no effect
Vc quorum ag = inducers of Vibrio cholerae quorum light production without autoinducers, primary screen, BH1578 luxS cqsA deficient, single point. V. cholerae BH1578 lux reporter, luminescence, 6 h. AID 588436, 2011. activation, % at 18.7 µM. 350,000 tested, 0.16% active; in the data active means activation mostly above about 9.7%, no sharp cut-off; inconclusive means no clear call, values can overlap the other calls; inactive means mostly below about 3.7%
Autofluor counter = counter-screen for toxin protease inhibitors: compound fluorescence; compound autofluorescence counterscreen, microsphere flow cytometry; stronger effect = higher value; fluorescence intensity (concentration not given with the values); 360,000 tested, 3.1% active; AID 624483; in the data active means fluorescence intensity above about 16000; inconclusive means no clear call, values can overlap the other calls
* = called active by the depositor; i = inactive; u = inconclusive; x = no result shown; + = active, no number; ! = not confirmed by another sample. Unless noted, no stated cut-off is given here; in the data, active means inhibition above about 30%; inconclusive means no clear call, values can overlap the other calls; inactive means below that.

SMILES	BoNT-F LC inh	BJeLR lethal	BoNT-A LC inh2	Anthrax LF prot	Vc quorum ag	Autofluor counter
COc1ccccc1OCC(=O)Nc1ccc(Cl)cc1	-4	-1	u	-2	i	23170*
CC1=C(C(=O)N(C(C)C)C(C)C)CC(CC(=O)NCCCCc2ccccc2)C(=O)N1CCCN1CCCC1=O (stereo not given)	-1	x	0	-2	x	6232
O=C(NC12CC3CC(CC(C3)C1)C2)c1cncc(Br)c1	-5	7	-1	8	-1	3041
CCOC(=O)c1cc(C)sc1N1C(=O)C2C3C=CC(C3)C2C1=O (stereo not given)	-4	6	-2	0	30*	24106*
CC1=CC(c2ccc(Cl)cc2)n2nc(NS(=O)(=O)c3ccc(C)cc3)nc2N1 (stereo not given)	-2	2	1	-2	i	23033*
Cn1c(SCC(=O)c2ccccc2)nnc1C1COc2ccccc2O1 (stereo not given)	x	5	x	x	0	x
COc1ccc(NC(=O)CSc2nnc(-c3ccccn3)n2-c2ccccc2)cc1OC	6	-10	6	-5	0	20651*
Cc1cc(OCC(=O)Nc2c(C(C)C)cccc2C(C)C)no1	-7	x	2	-3	-4	5687
CCCNC(=O)C1(C)CCN(C(=O)c2sccc2C)C1 (stereo not given)	-2	x	0	5	i	3493
O=C(NC1CCCCC1)C1CN(S(=O)(=O)c2ccccc2)CCN1S(=O)(=O)c1ccccc1 (stereo not given)	-5	6	-2	-2	i	24405*
Cc1ccc(-n2nnnc2SC(C)C(N)=O)c(C)c1 (stereo not given)	3	4	1	0	17*	8162
Cc1ccc(N2C(=O)C3Sc4[nH]c(=O)sc4C(c4ccccc4)C3C2=O)cc1 (stereo not given)	0	x	0	3	+	2879
COc1cc(OC)cc(C(=O)NC(=S)NCCc2ccccc2)c1	3	-6	3	0	0	22614*
CCOC(=O)c1c(CN2CCC(C)CC2)oc2ccc(OC)cc12	-1	-1	0	-2	-1	20393*
CCCCN1C(=O)NC(=O)C2(Cc3ccccc3N3CCOCC32)C1=O (stereo not given)	14	0	3	-5	-4	8997
Cc1nccn1-c1c2c(c(C#N)c3nc4ccccc4n13)CCC2	x	-2	x	x	x	x
CCc1nc2c(OCC(=O)C(C)(C)C)cccn2c1N(C)C(=O)c1ccc(C)cc1	-6	x	0	0	0	3446
c1ccc2c(COn3nnc4ccccc43)cccc2c1	0	3	2	1	-2	21859*
O=S1(=O)CC(N2CCCC2)CN1Cc1cn(Cc2ccc(Cl)cc2)nn1 (stereo not given)	0	x	0	-7	x	4126
COc1ccc(OC)c(N2C(=O)c3ccccc3C2c2nnnn2-c2ccc3c(c2)OCCO3)c1 (stereo not given)	-6	x	0	1	x	6505
CCOC(=O)C(Cc1ccccc1)NC(=O)Cn1nnc(-c2ccccc2)n1 (stereo not given)	-2	6	-3	4	5	20857*
CCOC(=O)c1c(C)n(C)c2ccc(O)c(S(=O)(=O)c3ccccc3)c12	-2	6	-2	-1	-3	24053*
COc1cccc(Nc2nc(C(N)Cc3ccc(C(F)(F)F)cc3)cs2)n1 (stereo not given)	-31	x	0	-8	i	2916
Cc1cc(C)n2nc(CNS(=O)(=O)c3ccc(C(C)(C)C)cc3)nc2n1	-2	x	-1	-5	0	6180
CC1=C(C(=O)N2CCOCC2)CC(CC(=O)NC2CCCCC2)C(=O)N1CCCN1CCCC1=O (stereo not given)	-1	x	0	3	0	3615
SMILES	BoNT-F LC inh	BJeLR lethal	BoNT-A LC inh2	Anthrax LF prot	Vc quorum ag	Autofluor counter
CC(=O)NCCn1c(SCC(=O)c2ccc(Cl)cc2)nc2ccccc2c1=O	-6	-4	u	0	i	21199*
COc1ccc(OC)c(CN2C(=O)CCC2(C)c2nnnn2-c2c(C)cccc2C)c1 (stereo not given)	-10	x	-1	6	x	6664
c1ccc(C2(Cn3ccc4ccccc43)OCCO2)cc1	-15	-3	35*	-3	0	24276*
CCN(CC)S(=O)(=O)c1cccc(-c2nnc(SC(C)C(=O)NCCC3=CCCCC3)o2)c1 (stereo not given)	2	0	2	0	i	22080*
CCOC(=O)c1cc(OC(=O)c2cccs2)n(-c2ccccc2)n1	-2	x	-1	-1	0	10007
COc1cc(-c2noc(CCCC(=O)Nc3ccc(C(N)=O)cc3)n2)cc(OC)c1OC	-4	-19	0	3	i	5575
CN(C)C(CNC(=O)CSc1nc2sc3c(c2c(=O)n1C)CCCC3)c1ccccc1 (stereo not given)	-5	x	0	-3	0	3354
Cc1ccc(NCCC(=O)c2ccc(Cl)c(Cl)c2)cc1	-3	0	u	0	i	23171*
CCc1nc2c(OCC(=O)C(C)(C)C)cccn2c1N(C)C(=O)C(C)C	-4	x	0	3	i	3068
CCOC(=O)c1cccc(NS(=O)(=O)c2c(C)[nH]c(=O)[nH]c2=O)c1	1	-5	1	-10	i	19045*
CC(NC(=O)c1ccco1)C(=O)OCc1cccc(Cl)c1 (stereo not given)	-10	3	-6	-1	i	25194*
C#CCN(C[C@@H]1[C@@H](OC(=O)NCc2ccco2)[C@@H](OC(=O)NCc2ccco2)CN(C(=O)OC(C)C)N1C(=O)OC(C)C)S(=O)(=O)c1ccc(C)cc1	-8	x	-1	-10	-1	2933
COC(=O)c1cc(NC(=O)C2COc3ccccc3O2)ccc1Cl (stereo not given)	2	7	2	-1	-1	21646*
Cc1cc(C)nc(N2CCCC(C(=O)Nc3nc4ccc(S(C)(=O)=O)cc4s3)C2)n1 (stereo not given)	1	4	2	1	i	22009*
CC(C)Oc1ccc(CN2CCC2(C)C(=O)Nc2cccc(Oc3ccccc3)c2)cc1 (stereo not given)	-6	x	-1	-4	-1	3571
COc1ccc(NC(=O)c2cc3sccc3n2Cc2ccc(F)cc2)cc1OC	3	3	-2	-5	i	4348
CCOC(=O)C1=C(N)Oc2cc(C)oc(=O)c2C12C(=O)N1c3c(cc(OC)cc32)C(C)=CC1(C)C (stereo not given)	-1	0	u	-4	i	23174*
CCN(CC)C(=O)C1=C(C)N(Cc2ccc(OC)cc2)C(=O)C(CC(=O)NCC2CCCCC2)C1 (stereo not given)	1	x	0	0	0	3720
Cc1csc(=O)n1CCC(=O)OCC(=O)NCc1ccccc1	-8	x	0	-2	0	2900
c1ccc(CNc2ncnc3ccccc23)cc1	8	2	6	-2	7	20097*!

Screens (PubChem BioAssay)
